Only some compounds are listed: those with a hit (about 3.2% of all), similar ones and a draw of the others.
CHT inh: human CHT choline transport inhibition; B-score at 10 µM; CHT-expressing cells, membrane potential dye, choline response; active compounds read low; Q9GZV3; 310,000 compounds, 0.86% hits;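 active = B-score over 3 SD under the library average, and starting fluorescence ratio not unusually high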;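 also: choline stimulus applied at its EC90 after an EC20 pre-addition; B-score computed on integrated fluorescence ratio after choline addition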
Target sequence (Q9GZV3 whole entry, looked up): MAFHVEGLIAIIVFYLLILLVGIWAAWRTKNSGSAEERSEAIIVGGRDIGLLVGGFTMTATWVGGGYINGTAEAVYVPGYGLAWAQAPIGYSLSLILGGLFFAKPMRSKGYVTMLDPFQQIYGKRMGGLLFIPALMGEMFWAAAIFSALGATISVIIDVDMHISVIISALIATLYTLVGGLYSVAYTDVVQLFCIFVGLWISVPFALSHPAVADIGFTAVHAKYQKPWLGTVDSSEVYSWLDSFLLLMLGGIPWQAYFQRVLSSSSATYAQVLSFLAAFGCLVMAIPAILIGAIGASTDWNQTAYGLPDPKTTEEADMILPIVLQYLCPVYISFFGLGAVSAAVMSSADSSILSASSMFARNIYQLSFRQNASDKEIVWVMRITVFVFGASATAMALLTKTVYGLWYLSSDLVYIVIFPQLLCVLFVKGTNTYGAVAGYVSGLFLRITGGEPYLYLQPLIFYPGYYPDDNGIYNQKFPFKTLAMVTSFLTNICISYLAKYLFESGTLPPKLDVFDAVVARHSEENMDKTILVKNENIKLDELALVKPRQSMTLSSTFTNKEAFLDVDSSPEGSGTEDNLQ
Rce1 inh: yeast Ras-converting enzyme inhibition; Q03530; yeast membranes, quenched prenylated peptide cleavage fluorescence; calls only; 290,000 compounds, 0.27% hits;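 active = fall in fluorescence gain of 50% or more versus controls, with final raw signal at or below 3038400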;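 also: plate controls were neutral control wells for no effect and wells lacking membranes for full effect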
TMEM16A inh: mouse TMEM16A channel inhibition, primary screen | Q8BHY3 | HEK293 TMEM16A/YFP iodide influx fluorescence, ionomycin | normalized B-score (activity score, 25-100; higher = stronger inhibition) at 10 µM | 310,000 compounds, 1.2% hits | AID 588511;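 active = ratio plate-corrected score three or more library SD toward inhibition, starting fluorescence score within five deviations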;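 also: score derived from kinetic fluorescence span divided by baseline fluorescence per well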
TMEM16A act: activates or potentiates the mouse TMEM16A chloride channel; HEK293 TMEM16A/YFP-H148Q/I152L, iodide quench fluorescence; active compounds read low; B-score at 10 µM; 340,000 compounds, 0.3% hits; AID 623877;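 active = fluorescence-ratio B-score plate-corrected deviation score at least 3 library SD below zero, with starting fluorescence score within 5 deviations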;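 also: channel opened by trigger with iodide after compound preincubation; score built on the fluorescence ratio of max minus min over baseline; more negative score means more quench and so TMEM16A activation or potentiation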
Kir21 block: Kir2.1 (mouse) channel inhibition. AID 1672. 310,000 compounds, 0.85% hits. B-score at 10 µM. HEK293-Kir2.1, FluxOR thallium flux fluorescence; active compounds read low. P35561;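 active = fluorescence ratio B-score at or below minus 3 SD of library scores, with starting-brightness B-score within 2 SD, cut at about -4.2 in these data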;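 also: channel flux triggered by added potassium and thallium sulfate stimulus; B-score of peak minus minimum fluorescence over baseline after thallium stimulus; more negative B-score means stronger Kir2.1 block with less thallium influx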
CHT PAM: human CHT allosteric activation; Q9GZV3; CHT-expressing cells, membrane potential dye, choline EC20; active compounds read high; LV-AA mutant CHT in HEK293 cells; B-score at 10 µM; 310,000 compounds, 0.49% hits;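 active = initial fluorescence not abnormally high and integrated response B-score, plate-corrected, over 3 SD above library mean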
CHT activ conf: human CHT activation, confirmatory screen | shares compounds with CHT PAM | CHT-expressing cells, membrane potential dye fluorescence (FDSS); % of choline EC20–EC90 response window; HEK293 expressing CHT LV-AA mutant; choline added at its EC20 | activation, % at 10 µM | 2,500 compounds, 91% hits;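 active = primary screen active, with duplicate mean activation above negative control mean plus 3 SD, cut at about 11% in these data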
HEK293 MP dye: activity in parental HEK293 cells lacking CHT. shares compounds with CHT PAM. membrane potential dye fluorescence (FDSS); measured after EC20 choline addition. ratio readout change at 10 µM, hits read low. 2,500 compounds, 62% hits. AID 623908;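 active = duplicate-averaged ratio beyond 3 SD from buffer wells, up or down, though filed actives are nearly all decreases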
The depositor's hits bear a star; i = inactive; . = not tested or not shown; + = active, no number.

SMILES	CHT inh	Rce1 inh	TMEM16A inh	TMEM16A act	Kir21 block	CHT PAM	CHT activ conf	HEK293 MP dye
O=C(NCC1CCCCC1)c1cccc(S(=O)(=O)N2CCCC2)c1	.	.	.	i	.	.	.	.
Cc1ccnc(NS(=O)(=O)c2ccc(NC(=O)Cc3cccs3)cc2)n1	i	i	i	i	0.6	i	.	.
CCN1CCS/C1=C/C=C/C1=[N+](CC)CCS1	i	i	i	i	-1.37	6.9*	45.5*	-31.1*
CC(=O)Nc1ccc(S(=O)(=O)NCCC(=O)OC(C)C(=O)NC2(C#N)CCCCC2)cc1 (configuration not stated)	.	.	.	i	.	.	.	.
Cc1ccc(OCCN2CCN(C)CC2)c([N+](=O)[O-])c1	i	i	i	i	0	i	.	.
CCOC(=O)C1=C(N)Oc2cc(O)ccc2C1c1cccc(Cl)c1 (configuration not stated)	i	i	i	i	-1.2	i	.	.
COc1ccccc1OCC(=O)NC1CCCCCCC1	.	.	.	i	.	.	.	.
COCCOC(=O)c1c(NC(=O)COC(=O)c2ccc(C)o2)sc(C(N)=O)c1C	.	.	.	i	.	.	.	.
COC(=O)c1ccc(N2CCN(C)CC2)c(NC(=O)c2cccs2)c1	i	.	i	i	2.37	6.69*	33.0*	-71.3*
COc1ccc2oc(C(=O)OCC(=O)NC3(C#N)CCCC3)c(C)c2c1	i	i	i	i	0.55	i	.	.
O=C(Nc1ccc(N2CCN(c3ccc(C(F)(F)F)cn3)CC2)nc1)c1cccs1	i	i	i	i	-1	i	.	.
CCCCCCCCCn1c2c(c(=N)c3c1CCC3)CCC2	i	i	100*	i	-15.2*	10.9*	81.8*	-61.3*
Cc1cc(C)nc(/N=C(\N)Nc2ccc(S(=O)(=O)Nc3nccc(C)n3)cc2)n1	i	i	i	i	-1.07	7.25*	58.5*	-56.3*
O=C(c1cscn1)N1CCCC(N2CCN(c3ccc(F)cc3)CC2)C1 (configuration not stated)	i	i	i	i	-1.14	i	.	.
O=C(O)c1ccc(N/N=C/c2c(F)cccc2Cl)cc1	i	i	i	i	-0.28	i	.	.
CC(C)(C)N1CC23CCC(C[C@@H]2C1=O)O3 (some centres not stated)	i	i	i	i	0.95	i	.	.
COc1ccc(S(=O)(=O)Nc2ccc(N3CCOCC3)nc2)cc1	i	i	i	i	0.3	i	.	.
COc1ccc2cc(C(=O)N3CCN(c4ccc(F)cc4)CC3)[nH]c2c1	i	i	i	i	2	i	.	.
Cc1ccc(/C=C2\C(=O)ON=C2c2ccccc2)o1	i	i	i	i	-0.51	i	.	.
O=C(Nc1ccc(Cl)c(Cl)c1)c1ccccc1	i	.	i	i	.	i	.	.
Cc1cc(NC(=O)c2ccc3c(c2)C(=O)N(Cc2cccnc2)C3=O)no1	i	i	i	i	-1.79	i	25.6*	-27.4*
O=C1C(NS(=O)(=O)c2cccs2)=C(N2CCOCC2)C(=O)c2ccccc21	i	i	i	i	-1.59	7.17*	40.8*	-40.5*
Cc1cc(Oc2ccc(C)c(Cl)c2)nc(SCC(=O)c2ccccc2)n1	i	i	i	i	-2.39	7.17*	56.4*	i
O=C(N/N=C/c1ccco1)c1ccc(N2CCCC2=O)cc1	i	i	i	i	-1	7.73*	59.4*	-70.5*
CCCCCCn1c2c(c(=N)c3c1CCC3)CCC2	i	i	i	i	-0.68	8.16*	72.1*	-43.8*
SMILES	CHT inh	Rce1 inh	TMEM16A inh	TMEM16A act	Kir21 block	CHT PAM	CHT activ conf	HEK293 MP dye
Cc1cc(NC(=O)c2ccc3c(c2)C(=O)N(C)C3=O)no1	i	i	i	i	1.86	i	44.4*	-41.9*
CC(C)(C)OC(=O)N[C@@H](Cc1ccccc1)c1nnc(SCC(=O)c2ccc(Cl)cc2)o1	i	i	i	i	0.59	i	.	.
CCc1ccc(OCC(=O)N/N=C/c2cc([N+](=O)[O-])ccc2N2CCOCC2)cc1	i	i	i	i	0.85	i	23.4*	i
COc1ccc(Cl)cc1C(=O)N1CCC2(CC1)CC(=O)c1ccccc1O2	i	i	i	i	2.42	9.62*	4.2	i
O=C(CSc1nnc(Cc2ccccc2)o1)N1CCCC1	i	i	i	i	1.75	i	.	.
CCCC[N+](CC#CCO)(CC#Cc1ccccc1)CCCC	i	i	i	i	-0.47	10.5*	73.8*	i
COc1ccc(CSc2ccc(-c3nc4ccccn4c3NCc3ccccc3)cc2OC)cc1	i	+	i	i	-1.17	8.93*	30.8*	i
CCOc1cc(-c2sc(Nc3cc(C)ccc3OC)n[n+]2-c2ccccc2)ccc1OC	i	.	i	i	.	i	43.8*	i
COc1ccc(-c2noc(CSc3nc4ccccc4c(=O)n3-c3ccccc3)n2)cc1OC	i	i	i	i	-2.55	i	13.9*	i
CCc1nc(NC(=O)Cc2csc(C)n2)sc1C(=O)OC	i	i	i	i	-0.14	i	.	.
CCc1ccc(OCC(=O)O/N=C(\N)c2ccncc2)c(Br)c1	i	i	i	i	-0.2	i	.	.
Cc1cc(NCCCn2ccnc2)n2nc(C)c(-c3ccccc3)c2n1	i	i	i	i	-3.92	8.46*	47.3*	-56.7*
CCOC(=O)c1cnc2c(C(=O)OC)cccc2c1NCc1cccnc1	i	i	i	i	0.06	i	.	.
CC1Cc2cc(S(=O)(=O)N3CCN(c4ccccc4F)CC3)ccc2N1C(=O)C1CC1 (configuration not stated)	i	i	i	i	0.84	7.53*	20.0*	i
O=C(NCCCN1CCCCCC1)c1cc2c(=O)oc3ccccc3c2s1	i	i	i	i	-0.51	i	.	.
